# Experimental data as given in PubChem BioAssay (NCI).
# Compounds without any hit were thinned out: in the full panel of roughly 83,000, 20% have a hit.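 Note: values are percent growth. 100 is the growth of untreated cells, values between 100 and 0 indicate rising inhibition; between -100 and 0 indicates cell death.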 Activity calls are given as the source filed them. Rule for the calls: active = growth percent below 10; inactive = the rest.
# System: HL-60(TB) leukemia
# Experiment: NCI-60 one-dose screen, 48 h (100 = growth as untreated, 0 = no growth, -100 = all killed)
# Details: 10 µM unless noted
row,SMILES,growth
1,CC1=C(C)C(=O)C(C(C)C2=C(C)C(=O)C(C)=C(C)C2=O)=C(C)C1=O,42.5% (inactive)
2,COc1ccc(C(=O)C(C)C)c2ccccc12,78.9% (inactive)
3,O=C(Nc1ccccc1)Nc1ccccc1CNc1nc(Nc2ccc(OCCN3CCCC3)cc2)ncc1Cl,-31.2% (active)
4,CCCCNC(=O)Oc1ccc(/C(=C(\C)c2ccccc2)c2ccc(OCCN3CCCCC3)cc2)cc1,49.4% (inactive)
5,O=C(O)c1c(=O)cccc2ssc12,-9.53% (active)
6,CN1CCN(c2ccc(Nc3ncc4[nH]c(=O)n(Cc5ccccc5N)c4n3)cc2)CC1,97.2% (inactive)
7,CCSC1=NC2C(N(CC)C(=O)N2CC)N1/N=C/C=C/c1ccccc1[N+](=O)[O-] (configuration not stated),-49.4% (active)
8,COc1ccc(-c2cc(-c3cc(OC)c(OC)c(OC)c3)c(C#N)c(=O)n2CCCCC(=O)NO)cc1,44% (inactive)
9,CCN(CC)S(=O)(=O)c1cccc([N+](=O)[O-])c1,95.5% (inactive)
10,COc1cc2c(c(OC)c1OC)-c1ccc(NNC(=S)N(Cc3cccc(C[N+](Cc4cccc(CNC56CC7CC(CC(C7)C5)C6)c4)(Cc4cccc(CNC56CC7CC(CC(C7)C5)C6)c4)Cc4cccc(CN(C(=S)NNc5ccc6c(cc5=O)[C@@H](NC(C)=O)CCc5cc(OC)c(OC)c(OC)c5-6)C56CC7CC(CC(C7)C5)C6)c4)c3)C34CC5CC(CC(C5)C3)C4)c(=O)cc1[C@@H](NC(C)=O)CC2 (some centres not stated),-63.4% (active)
11,O=C1OC(Cc2ccccc2)C1c1ccccc1 (configuration not stated),84.7% (inactive)
12,COc1cc(NC(=O)Nc2cnc(Nc3ccc(N4CCOCC4)cc3)nc2Oc2ccc(F)cc2)cc(OC)c1,65.4% (inactive)
